Screening data as filed in PubChem.
Sampled rows, rich in hits. Any-hit rate of the full collection: about 7.3%.
ELG1 genotoxic: inducers of genotoxicity in HEK293T ELG1-luciferase cells; 330,000 tested, 1.3% active; AID 504466; Potency, µM (highest dose often 46 µM), most hits filed as activators; HEK293T ELG1-luciferase reporter, luminescence, 16 h; further: nearly all actives have a fitted effect of over 60% in size
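HEK293T cells expressing luciferase-tagged ELG1 were treated with compound or DMSO for 16 hr at 37°C. Luciferase activity was then read after 30 min with ONE-Glo at room temperature; rising signal flags genetic stress.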
Rab9 prom act: activates the Rab9 promoter | Huh7 Rab9 promoter-luciferase reporter, luminescence, 24 h | Potency, µM (doses to about 9.22 µM), most hits filed as activators | 320,000 tested, 2.8% active | AID 485297; further: nearly all actives have a fitted effect of over 60% in size
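Luminescence read-out: Huh7 cells stably expressing Rab9-luciferase, treated 24 h with compound at 37 °C, then lysed with luciferase reagent for 10 min at ambient before reading.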
NPC1 promoter act: NPC1 promoter activation; Huh7 NPC1 promoter luciferase reporter, 24 h; Potency, µM (highest dose often 9.22 µM), hits mostly activators; 320,000 tested, 2.4% active; further: nearly all actives have a fitted effect of over 60% in size
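Cells: Huh7 expressing luciferase under the NPC1 promoter, 1500/well. Seeded 2 h, compound added, incubated 24 h at 37 °C. Luciferase reagent, 10 min ambient, then luminescence.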
SMN2 splice up: increases expression of the SMN2 splice variant | HEK293 SMN2-luciferase splicing reporter, luminescence, 30-36 h | Potency, µM (highest dose often 46.1 µM), most hits filed as activators | 210,000 tested, 2.8% active; further: nearly all actives have a fitted effect of over 55% in size
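HEK293 cells carry an SMN2 […]–luciferase reporter in which exon 7 inclusion puts luciferase in frame. Cells were plated 10-12 h before compound addition, then incubated 30-36 h at 37C. ONE-Glo luminescence was read; sodium butyrate at 4.5 mM final served as control.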
FLuc modulator: firefly luciferase modulation, counter-screen for miR-21 project | P08659 | purified FLuc, Km substrates, luminescence inhibition | Potency, µM (titrated, usually from 57.5 µM), actives largely listed as inhibitors | 360,000 tested, 6.9% active | AID 588342; further: nearly all actives have a fitted effect of over 55% in size
Target sequence (P08659 whole entry, looked up): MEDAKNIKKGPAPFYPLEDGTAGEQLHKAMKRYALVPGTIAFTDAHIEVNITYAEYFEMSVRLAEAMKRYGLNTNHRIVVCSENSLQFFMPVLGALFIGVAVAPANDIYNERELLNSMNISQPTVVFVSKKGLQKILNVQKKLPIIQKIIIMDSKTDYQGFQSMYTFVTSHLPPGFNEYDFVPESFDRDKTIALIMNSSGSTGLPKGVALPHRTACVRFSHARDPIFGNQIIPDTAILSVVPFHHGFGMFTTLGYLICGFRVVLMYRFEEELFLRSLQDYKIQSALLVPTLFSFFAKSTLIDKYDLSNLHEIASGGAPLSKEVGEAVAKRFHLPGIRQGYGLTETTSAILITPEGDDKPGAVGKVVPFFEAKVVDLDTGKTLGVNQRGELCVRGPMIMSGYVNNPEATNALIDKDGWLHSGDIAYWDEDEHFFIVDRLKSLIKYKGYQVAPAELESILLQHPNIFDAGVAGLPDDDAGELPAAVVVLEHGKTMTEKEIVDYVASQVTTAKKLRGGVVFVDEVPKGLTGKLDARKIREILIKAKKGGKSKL
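Purified P. pyralis luciferase (10nM final) with 10uM D-luciferin and 10uM ATP (Km levels) in 50mM Tris acetate pH 7.5, 10mM Mg acetate, 0.01% Tween-20, 0.05% BSA; qHTS 6-point titration, ~60 µM downward; luminescence read.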
Luc counter: blocks Kinase-Glo luciferase, a counter-screen artifact; Potency, µM (titrated, usually from 38.3 µM), most hits filed as inhibitors; Kinase-Glo luciferase, ATP luminescence, 8 min; AID 1379; 200,000 tested, 0.28% active; further: nearly all actives have a fitted effect of over 60% in size
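Compound is pinned into ATP-containing buffer (10 uM ATP, imidazole pH 7.2, 7 mM MgCl2). Kinase-Glo luciferase reagent is then added. Light output is recorded following an 8-min room-temperature incubation.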
Numbers stand for hits; i = inactive; ? = inconclusive; nt = not tested or not shown; [ ] = another dose, or the depositor's remark. The call rests on the fitted dose curve; in most records, active means well fitted curve in the direction sought with a large enough effect; inconclusive means small, poorly fitted or top-dose-only effect, or another doubt; inactive means no such curve, though single readings can be large; an effect the other way counts as inactive or inconclusive.

SMILES	ELG1 genotoxic	Rab9 prom act	NPC1 promoter act	SMN2 splice up	FLuc modulator	Luc counter
Cc1ccccc1C(=O)Nc1nc2c(s1)CC(C(C)(C)C)CC2 (configuration not stated)	nt	nt	nt	nt	6.01µM	nt
NC(=O)COc1ccc2oc(-c3ccccc3)cc(=O)c2c1	?	?	?	i	12µM	i
O=C(Nc1ccccc1C(=O)O)c1ccc(NC(=O)C2CCCO2)cc1 (configuration not stated)	i	i	i	nt	6.75µM	nt
O=C(Nc1ccccc1N1CCOCC1)c1cccc(Oc2ccccc2)c1	i	i	i	nt	21.3µM	nt
O=C(N/N=C/c1ccccn1)c1cc(-c2ccc(Cl)cc2)nc2ccccc12	i	i	i	i	6.75µM	i
C=CCn1c(/N=C/c2ccc(N(C)C)cc2)nc2ccccc21	i	i	i	nt	0.13µM	nt
Cc1ccc(N2CC(NC(=O)c3ccc4c(c3)OCO4)CC2=O)cc1 (configuration not stated)	nt	nt	nt	nt	i	nt
CN(C)CC[C@@H](C(=O)C(C)(C)C)c1ccccn1	nt	nt	nt	i[9.22 µM]	nt	i[7.66 µM]
CC1=Nc2cc(C(=O)NCCc3ccccc3)ccc2Sc2c(C)ccc(C)c21	nt	nt	nt	i	i	nt
Nc1cccc2cc(-c3ccccc3)oc12	?	?	4µM	nt	4.8µM	nt
COc1ccc(-c2cc(-c3ccccc3)n[nH]2)c(O)c1	8.2µM	2.24µM	?	12.6µM	6.01µM	i
C[N+]1([C@H](CO)Cc2c[nH]c3ccccc23)Cc2ccccc2C1	nt	nt	nt	i[9.22 µM]	nt	i[7.66 µM]
Nc1ccc(C(=O)N2N=C(c3ccccc3)CC2(O)C(F)(F)F)cc1 (configuration not stated)	i	i	i	nt	12µM	nt
N#Cc1ccc(-c2cn3c(n2)SCC3)cc1	?	?	?	nt	19µM	nt
O=C(O)CCCCCNC(=O)Nc1ccc2c(c1)OCCO2	i	i	i	nt	9.5µM	i
CN(C)c1ccnc2sc(C(=O)c3ccc(Br)cc3)c(N)c12	i	?	?	22µM	?	i
Cc1ccc(SC[C@H](c2ccccc2)N2CCN(C)CCC2=O)cc1	?	2.82µM	?	nt	15.1µM	nt
Cc1ccc2oc(=O)n(CCNC(=O)Nc3ccc(C)c(F)c3)c2c1	nt	nt	nt	i	i	nt
CCC(CC)C(=O)Nc1cccc(C(=O)Nc2nccs2)c1	i	i	i	i	i	i
CCOCCCNC(=O)c1ccc2c(c1)OCO2	i	?	i	14µM	?	i
COC(CNc1ncnc2sc(-c3ccccc3)cc12)OC	i	i[1.84 µM]	i	nt	?	nt
COc1cc(OC)cc(C(=O)N=c2sc3ccccc3n2C)c1	?	2.5µM	?	10µM	?	i
COc1cccc2oc3cc(C#Cc4ccccn4)ccc3c(=O)c12	i	3.2µM	2.5µM	nt	4.8µM	nt
CCc1ccc(NC(=S)Nc2cccc(OC)c2)cc1	i	i	i	i	21µM	i
O=C(CCN1C(=O)/C(=C/c2ccc3c(c2)OCO3)SC1=S)Nc1ccc(C(=O)O)cc1	i	i[1.84 µM]	i	nt	9.5µM	nt
SMILES	ELG1 genotoxic	Rab9 prom act	NPC1 promoter act	SMN2 splice up	FLuc modulator	Luc counter
Cc1cc(N2CCCCC2)n2nc(C)c(-c3ccccc3)c2n1	i	i	i	nt	19µM	nt
CN(C)c1ccc(C(=O)/C=C/c2ccccc2)cc1	?	3.2µM	4µM	22µM	1.2µM	i
CCOC(=O)CCCNC(=O)N1CCc2nc(-c3ccc(OC)cc3C)c3c(c2C1)CO[C@@H](c1ccccc1)C3	nt	nt	nt	i[9.22 µM]	nt	i[7.66 µM]
Cc1ccc(S(=O)(=O)CCC(=O)Nc2ccc3nc(C)sc3c2)cc1	i	i	i	i	i	i
CCN1CCN(c2ncc3c(n2)CCN(Cc2ccccc2C)C3)CC1	nt	nt	nt	nt	i	nt
Cc1cccc(/C=N\NC(=O)c2ccc(Cl)cc2)c1O	?	?	i	nt	1.5µM	i
COc1cc(NC(=O)c2ccc(C)cc2C)ccc1NC(=O)c1cccs1	i	i	i	nt	?	nt
O=C(NCCc1ccc(Cl)cc1)c1ccc2nc[nH]c2c1	i	i	i	i	?	i
Cc1cccc(-n2c3nc(=O)[nH]c(=O)c-3cc3ccc(Cl)cc32)c1C	nt	nt	nt	i	i	nt
CCC(C(=O)NCc1ccc(OC)c(OC)c1)n1nc(C)c2c(C)n(-c3ccc(C)cc3)nc2c1=O (configuration not stated)	nt	nt	nt	nt	i	nt
CC(=O)OC1CC(C)N(C(=O)c2ccccc2)c2ccc(C)cc21 (configuration not stated)	20.6µM	i	i	?	i	i
CCCCCCCCCCCCCCC(C(=O)O)C(O)(CC(=O)OC)C(=O)O (configuration not stated)	nt	nt	nt	i	nt	i
CN(C)c1ccc(CN(CC2CCCO2)C(=O)COc2ccc(Cl)cc2)cc1 (configuration not stated)	nt	nt	nt	i	i	nt
CCOC(=O)c1sc2nc(-c3ccccc3)ccc2c1N	0.52µM	0.28µM	0.35µM	0.79µM	0.19µM	i
CCCC(=O)Nc1cc(C(=O)NCc2ccccc2)ccc1S(=O)(=O)c1ccc(Cl)cc1	nt	nt	nt	nt	i	nt
CCOC(=O)C1=C(COC(=O)c2cccc(N(C)C)c2)NC(=O)NC1C (configuration not stated)	?	2.8µM	?	nt	24µM	nt
Cc1cccc(-n2ncc3c(Nc4ccc(C)c(Cl)c4)ncnc32)c1	nt	nt	nt	nt	i	nt
CNC(=O)COC(=O)c1cccnc1SC	i	i	i	i	i	i
COc1ccc2nc(NC3=NCCC3)sc2c1	?	3.2µM	3.5µM	?	12µM	i
Cc1ccc(Nc2c(-c3c[nH]c4ccccc34)nc3cc(C)ccn23)cc1	nt	nt	nt	14µM	i	nt
CCOC(=O)C1CCN(C(=O)c2nn(-c3ccc(C)cc3)c(=O)c3c2c2ccccc2n3C)CC1	nt	nt	nt	i	i	nt
O=C(Nc1ccc(Cn2cccn2)cc1)c1ccc(COc2cccc(Br)c2)cc1	?	0.5µM	0.56µM	13µM	15µM	i
Cc1ccc(C(=O)Nc2sc3c(c2C#N)CCCCC3)cc1C	?	3.16µM	2.24µM	?	?	i
Cc1cccc(OCC(=O)N(Cc2cccc(Cl)c2)Cc2ccco2)c1C	nt	nt	nt	i	i	nt
CCOC(=O)c1ccc(NC(=S)NNC(=O)c2cc(-c3cccnc3)nc3ccccc23)cc1	i	i	i	nt	21µM	nt
SMILES	ELG1 genotoxic	Rab9 prom act	NPC1 promoter act	SMN2 splice up	FLuc modulator	Luc counter
Cc1cccc(CCNC(=O)CN(c2ccc(C(C)C)cc2)S(=O)(=O)c2c(C)nn(C)c2C)c1	nt	nt	nt	i	i	nt
CCSc1nsc(NC(=O)Nc2cccc(OC)c2)n1	i	i	i	nt	21µM	nt
CCN(CC)c1ccc(NC(=O)Cn2cc3c(n2)CCCC3)c(C)c1	nt	nt	nt	i	i	nt
Clc1ccc(-c2cc(CN3CCCCC3)no2)cc1Cl	i	i	i	nt	19µM	nt
CSc1nc2sc(-c3ccccc3)cc2c(=O)n1N	?	0.63µM	1.3µM	2.8µM	?	?
Cc1ccc(/C=C/C(=O)OCC(=O)Nc2cccc(S(=O)(=O)N(C)C)c2)o1	i	i	i	i	21µM	i
CCOC(=O)c1c(NC(=O)c2cc(OCC)c(OCC)c(OCC)c2)sc2c1CCCCC2	nt	nt	nt	i	i	nt
